PubChem BioAssay (Tox21)
Inconclusive results are not listed. Activity calls are given as the source filed them. Unless noted, the call rests on the fitted dose curve; in most records, active means well fitted curve in the direction sought with a large enough effect in the repeat runs; inconclusive means weak or mixed curves; inactive means no such curve, though single readings can be large; an effect the other way counts as inactive or inconclusive.

Assays:
[1] = qHTS assay for small molecule agonists of the p53 signaling pathway (AID 651631; calls by dose curve; further: nearly all actives have a fitted effect of over 15% in size)
Summary of the method: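 HCT-116 cells carrying a beta-lactamase reporter under p53 response elements were dosed with compound for 16 h at 37 °C. LiveBLAzer B/G FRET substrate was then added for 2 h at room temperature, and fluorescence intensity was read to detect pathway agonism.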

[2] = qHTS assay for small molecules that induce genotoxicity in human embryonic kidney cells expressing luciferase-tagged ATAD5 (AID 651632); further: nearly all actives have a fitted effect of over 15% in size
Summary of the method: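 Cells were seeded at 2,000 per well, dosed with compound, and incubated 16 hr at 37C in 5% CO2. Luciferase activity was then quantified after a 30 min room-temperature incubation with Amplite.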

[3] = qHTS assay for small molecule agonists of the p53 signaling pathway - cell viability (AID 651633; calls by dose curve;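 further: p53RE-bla HCT reporter cells with a stable beta-lactamase p53 reporter; series mostly up to about 83 µM; nearly all actives have a fitted effect of over 30% in size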)
Summary of the method: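 p53RE-bla cells, seeded at 4,000 per well and rested 5 h at 37 C/5% CO2, received compounds in DMSO for 16 h at 37 C. CellTiter-Glo was then added, and luminescence was read after 30 min at room temperature to gauge cytotoxicity.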

[4] = qHTS assay for small molecules that induce genotoxicity in human embryonic kidney cells expressing luciferase-tagged ATAD5 - cell viability (AID 651634; calls by dose curve; further: nearly all actives have a fitted effect of over 25% in size)
Summary of the method: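 Cells (HEK293T, luciferase-tagged ATAD5) are seeded at 2,000 per well, dosed with compound or DMSO vehicle, and incubated 15.5 hr at 37C and 5% CO2. CellTiter-Fluor is added for 30 min before fluorescence is measured.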

[5] = qHTS assay for small molecule disruptors of the mitochondrial membrane potential - cell viability (AID 720634; calls by dose curve;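 further: human HepG2 liver cancer cells; series mostly up to about 83 µM; nearly all actives have a fitted effect of over 20% in size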)
Summary of the method: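 Cytotoxicity was measured by ATP quantitation in HepG2 wells that had first been treated with compound for 1 hr and stained with m-MPI dye; CellTiter-Glo incubation was 30 min at room temperature.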

[6] = qHTS assay for small molecule disruptors of the mitochondrial membrane potential (AID 720635)
Summary of the method: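 HepG2 cells (2,000/well) attached overnight at 37C, then took compound for 1 hr at 37C, 5% CO2. Mito-MPS dye was added for 30 min; fluorescence was read at 490/535 nm (monomers) and 540/590 nm (aggregates).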

[7] = qHTS assay to test for compound auto fluorescence at 590 nm (red) in HepG2 cells (AID 720674)
Summary of the method: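 Compound auto-fluorescence is scored relative to Rose Bengal sodium, measured at 540/590 nm in live HepG2 cultures after 1 hr compound contact (37 C, 5% CO2).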

[8] = qHTS assay to test for compound auto fluorescence at 460 nm (blue) in HEK293 cells (AID 720678)
Summary of the method: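 Triamterene serves as the blue fluorophore standard. Compound signal at 405/460 nm is read in HEK293 wells (2,000 cells, 10% dialyzed FBS) after overnight treatment at 37C.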

[9] = qHTS assay to test for compound auto fluorescence at 590 nm (red) in HEK293 cells (AID 720679)
Summary of the method: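 We plated HEK293 cells in 10% dialyzed FBS medium, let them adhere for 4-5 hr, then added 23 nL compound. Overnight at 37C and 5% CO2 preceded fluorescence measurement at 540/590nm.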

[10] = qHTS assay to test for compound auto fluorescence at 535 nm (green) in HepG2 cells (AID 720675)

Measured: Potency

C=CC1=C(C(=O)O)N2C(=O)[C@@H](NC(=O)/C(=N\O)c3csc(N)n3)[C@H]2SC1 (stereo in doubt)
not listed: [10]
inactive: all other assays above

CC(C)C[C@@H](NC(=O)[C@@H](O)[C@H](N)Cc1ccccc1)C(=O)O
not listed: [7]
inactive: all other assays above

CC12CCC(C1)C(C)(C)C2=O (stereo not drawn)
not listed: [7]
inactive: all other assays above

CCCCCCOC(=O)c1cccnc1
not listed: [7]
inactive: all other assays above

C=C1[C@@H]2CC[C@@H](C2)C1(C)C
not listed: [10]
inactive: all other assays above

NS(=O)(=O)c1cc(Cl)c(Cl)c(S(N)(=O)=O)c1
not listed: [10]
inactive: all other assays above

Nc1nc(/C(=C/CC(=O)O)C(=O)N[C@@H]2C(=O)N3C(C(=O)O)=CCS[C@H]23)cs1
not listed: [10]
inactive: all other assays above

CC/C=C\C/C=C\C/C=C\C/C=C\C/C=C\CCCC(=O)O
not listed: [6] | [7]
inactive: all other assays above

O=c1[nH]c(=O)n([C@H]2C[C@H](O)[C@@H](CO)O2)cc1/C=C/Br
not listed: [6]
inactive: all other assays above

CN1[C@@H](CC(=O)c2ccccc2)CCC[C@H]1C[C@H](O)c1ccccc1
not listed: [6]
inactive: all other assays above

O=C[C@H](O)[C@@H](O)[C@@H](O)[C@H](O)CO
not listed: [6]
inactive: all other assays above

CC1(C)S[C@@H]2[C@H](N3C(=O)C(c4ccccc4)NC3(C)C)C(=O)N2[C@H]1C(=O)O (stereo partly drawn)
not listed: [6]
inactive: all other assays above

OCC1(CO)COC(C(Cl)(Cl)Cl)OC1
not listed: [6]
inactive: all other assays above

CC1(C)S[C@@H]2[C@H](NC(=O)[C@@H](NC(=O)N3CCNC3=O)c3ccccc3)C(=O)N2[C@H]1C(=O)O
not listed: [6]
inactive: all other assays above

CC(=O)O[C@H]1C[C@@H]2CC[C@@H]3[C@H](CC[C@@]4(C)[C@H]3C[C@H]([N+]3(C)CCCCC3)[C@@H]4OC(C)=O)[C@@]2(C)C[C@@H]1[N+]1(C)CCCCC1
not listed: [6]
inactive: all other assays above

CS(=O)(=O)c1ccc([C@@H](O)[C@@H](COC(=O)CN)NC(=O)C(Cl)Cl)cc1
not listed: [6] | [10]
inactive: all other assays above

C[C@@H]1C[C@H]2[C@@H]3C[C@H](F)C4=CC(=O)C=C[C@]4(C)[C@@]3(Cl)[C@@H](O)C[C@]2(C)[C@H]1C(=O)COC(=O)C(C)(C)C
not listed: [6]
inactive: all other assays above

C=CCN1C(=O)C(CC(C)C)NC1=S (stereo not drawn)
not listed: [6]
inactive: all other assays above

O=C(N[C@H](CO)[C@H](O)c1ccc([N+](=O)[O-])cc1)C(Cl)Cl
not listed: [6]
inactive: all other assays above

C[N+]1(CCCCC[N+]2(C)CCCC2)CCCC1
not listed: [6]
inactive: all other assays above
